This is an account of results in PubChem BioAssay (NCI).

Compounds without any hit were thinned out: in the full panel of roughly 83,000, 20% have a hit.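 Step 1: grow cells in 96-well plates. Step 2: add test compound at a single concentration. Step 3: incubate 48 h. Step 4: record percent growth.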 The source made the active and inactive calls. Rule for the calls: active = growth percent below 10; inactive = the rest.

The test system of the experiment is UACC-62 melanoma. Briefly: NCI-60 one-dose screen, 48 h (100 = growth as untreated, 0 = no growth, -100 = all killed). To be noted: 10 µM unless noted.
As to `O=C1[C@H]2Cc3c([nH]c4ccccc34)[C@@H](c3ccc(Br)cc3)N2C(=O)CN1C1CCN(CC2CCCCC2)CC1`, the growth was 42.3% (inactive).
Then `NS(=O)(=O)c1ccc(Nc2nc(Nc3ccccc3)nc3nnc(SCC(=O)NC4CCCCC4)n23)cc1`, with 92.3% (inactive); and `O=C(NNc1nc2cc(F)ccc2n2c(CN3CCC(O)C3)ccc12)c1cnccn1` (stereo unspecified), with 0.128% (active).
For the molecule `CCN(CC)c1cn(-c2ccc(S(N)(=O)=O)cc2)nn1`, the growth is 94.9% (inactive).
Next, `O=[N+]([O-])c1cc(/C=N/Nc2nc(N/N=C/c3ccc(Cl)c([N+](=O)[O-])c3)nc(N3CCCCC3)n2)ccc1Cl`: 43.1% (inactive).
Then `CC(=O)Nc1cccc(Nc2nc(N[C@@H](C)c3ccccc3)c3ccccc3n2)c1`, with 28.6% (inactive); and `COc1ccc(COc2ccc(/C=C3\C(=O)Nc4ccccc43)cc2OC)cc1`, with 96.7% (inactive); and `CCNC(=O)Oc1ccc(/C(=C(/C)c2ccccc2)c2ccc(OCCN3CCCCCC3)cc2)cc1`, with 16.5% (inactive).
Next, `CC(C)c1ccc(NCc2cn(-c3ccc(C(=O)O)cc3)nc2-c2cc(C(F)(F)F)cc(C(F)(F)F)c2)cc1`: 81.9% (inactive).
On to `C[C@@H]1C[C@H]2C(=O)O[C@@H](C)C(NC(=O)[C@H](Cc3cc(F)cc(F)c3)NC(=O)Nc3ccc(Cl)cc3F)C(=O)N3CCC[C@H]3C(=O)N3CCCC[C@H]3C(=O)N[C@@H](CO)C(=O)N2C1` (stereo partly specified), for which the growth was 29.5% (inactive).
As for `CC(=O)O[C@@H]1C(=O)N(c2cnccn2)[C@H]1c1ccccc1[N+](=O)[O-]`, the growth is 30% (inactive).
